Test results: PubChem BioAssay (EPA / NIEHS)
Inconclusive results are not listed. Active and inactive are the calls of the source. The calls were made as follows: active = hit-call score of the fitted dose curve at least 0.9, where 1 is the maximum; inconclusive = response in the unintended direction; inactive = score below 0.9.

Each molecule was assayed against human Phosphodiesterase 4A1 (PDE4A1), PDE4A (gene 5141) (UniProt P27815) (assay: NVS_ENZ_hPDE4A1: NovaScreen (NVS) Enzymatic Assay for human Phosphodiesterase 4A1 (PDE4A1) (AID 2283191)).
Chain of human Phosphodiesterase 4A1 (PDE4A1), PDE4A (gene 5141) (P27815 whole entry, looked up): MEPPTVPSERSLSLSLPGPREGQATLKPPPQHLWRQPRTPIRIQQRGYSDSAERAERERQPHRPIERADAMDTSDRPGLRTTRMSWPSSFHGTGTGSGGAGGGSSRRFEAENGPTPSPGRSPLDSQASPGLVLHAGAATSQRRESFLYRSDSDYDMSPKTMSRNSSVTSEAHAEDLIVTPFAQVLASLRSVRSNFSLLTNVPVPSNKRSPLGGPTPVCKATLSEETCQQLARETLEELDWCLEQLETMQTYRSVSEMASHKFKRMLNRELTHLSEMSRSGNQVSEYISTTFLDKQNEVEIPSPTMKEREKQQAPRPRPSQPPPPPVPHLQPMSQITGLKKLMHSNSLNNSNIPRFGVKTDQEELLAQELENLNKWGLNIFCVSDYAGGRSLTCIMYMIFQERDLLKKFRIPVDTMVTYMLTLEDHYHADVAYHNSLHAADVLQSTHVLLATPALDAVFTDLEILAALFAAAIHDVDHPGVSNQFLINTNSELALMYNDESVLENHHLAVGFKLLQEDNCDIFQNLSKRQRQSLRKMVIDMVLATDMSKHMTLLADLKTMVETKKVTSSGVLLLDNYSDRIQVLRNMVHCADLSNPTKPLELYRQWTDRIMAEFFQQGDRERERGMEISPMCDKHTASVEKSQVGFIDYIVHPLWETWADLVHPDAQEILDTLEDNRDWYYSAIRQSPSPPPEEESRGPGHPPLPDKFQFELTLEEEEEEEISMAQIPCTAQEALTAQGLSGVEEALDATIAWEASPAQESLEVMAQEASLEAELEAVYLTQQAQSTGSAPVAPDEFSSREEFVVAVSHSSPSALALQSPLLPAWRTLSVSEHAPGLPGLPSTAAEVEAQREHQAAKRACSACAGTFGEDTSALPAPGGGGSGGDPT
Experimental: NVS_ENZ_hPDE4A1 is a biochemical, single-readout assay that uses extracted gene-proteins in a cell-free assay. Measurements were taken 1 hour after chemical dosing in a 384-well plate.NVS_ENZ_hPDE4A1 is one of one assay component(s) measured or calculated from the NVS_ENZ_hPDE4A1 assay. It is designed to make measurements of enzyme activity, a form of enzyme reporter, as detected with fluorescence intensity signals by Fluorescence and electrophoretic mobility shift technology.Data from the assay component NVS_ENZ_hPDE4A1 was analyzed into 1 assay endpoint. This assay endpoint, NVS_ENZ_hPDE4A1, was analyzed in the positive analysis fitting direction relative to DMSO as the negative control and baseline of activity. Using a type of enzyme reporter, loss-of-signal activity can be used to understand changes in the enzymatic activity as they relate to the gene PDE4A. Furthermore, this assay endpoint can be referred to as a primary readout, because this assay has produced multiple assay endpoints where this one serves a enzymatic activity function. To generalize the intended target to other relatable targets, this assay endpoint is annotated to the esterase intended target family, where the subfamily is phosphodiesterase.
Binding assays used specific radioligands (tritiated, iodinated) with non-radioactive competitive displacement ligands in agonist or antagonist protocols (as indicated) and various reference compounds and inhibitors to titrate specific binding to receptors and transporters. Most enzyme assays (CYPs, kinases, phosphatases, proteases, HDACs) used recombinant protein and specific substrates (fluorescence mostly, some colorimetric and radioactive) and inhibitors, followed by a biochemical separation of substrate and product. All assays for the biochemical HTS were initially run in duplicate at a single concentration (10 uM for CYP450 assays and 25 uM for all others). Assay-chemical combinations meeting a pre-defined threshold (e.g., 30% inhibition and other criteria defined below) were then run in singleton concentration-response format with maximum concentration of 20 uM for CYPs and 50 uM for all others. Each assay was run with positive and negative controls, and concurrent controls on every plate. The follow-up (secondary) screen tested active chemical-pairs in concentration series, as well as a few additional assays not tested in the primary screen, some selected negative inactives, and several cases re-run in the concentration series for confirmatory purposes.
`CC[C@H]1CC[C@H](NCc2cc3c(cc2OC)[C@H]2C[C@H]2C(=O)N3C)[C@H](c2ccccc2)N1` was tested, and the outcome was “inactive”.
`O=C(O)c1cccc(N(Cc2cccnc2)c2ccc(OC(F)F)c(OC(F)F)c2)c1` was tested, and the AC50 was 4.37 nM (active).
For `Cn1c(=O)cc(Oc2ccc(F)cc2F)c2cnc(NCC(C)(C)O)nc21`, the AC50 was 914 nM (active).
`O=C(O)c1cccc(Oc2ccccc2)c1` was tested, and the outcome was “inactive”.
`CC1(C)C(=O)N(Br)C(=O)N1Br` was tested, and the outcome was “inactive”.
For `COc1ccc(-n2nc(C(F)F)cc2-c2ccc(S(C)=O)cc2)cc1` (stereo not given), the AC50 was 2.29 nM (active).
For `Cn1c(=O)c2c(ncn2C)n(C)c1=O`, the AC50 was 25000 nM (active).
For `C=CCCCCCCCCC(=O)O`, the outcome was “inactive”.
In the case of `O=C(O)c1cc(N=Nc2ccc(S(=O)(=O)Nc3ccccn3)cc2)ccc1O`, the outcome is reported as “inactive”.
With `CNS(=O)(=O)c1cc(C(=O)N2CCC(CCN3C4CCC3CC(n3c(C)nc5ccccc53)C4)(c3cccc(F)c3)CC2)c(Cl)cc1F` (stereo not given) the outcome was “inactive”.
For `CCCCCCc1ccc(O)cc1O`, the AC50 was 39200 nM (active).
With `COC(=O)CC(=O)OC` the outcome was “inactive”.
For `O=C(O)CC(O)C(=O)O` (stereo not given), the outcome was “inactive”.
For `COc1cccc(-c2ccc(/C=C\CN3CCCCCC3)cc2Cl)c1`, the outcome was “inactive”.
For `Cc1ccc(N)cc1O`, the outcome was “inactive”.
